# Results from PubChem BioAssay AID2035 (National Center for Advancing Translational Sciences (NCATS), 2009).
# This is one part of the list. A call without a number means that no potency is given here. The source made the active and inactive calls. Calls follow the shape of the dose curve; as a rule, active = well fitted inhibition curve with a large enough effect; inconclusive = small, poorly fitted or top-dose-only effect; inactive = flat fitted curve, though single readings scatter.
# Test: Confirmatory Assay for Inhibitors of Human Galactokinase (GALK): Phenol-HRP redox assay counterscreen
# Details: Phenol red-HRP H2O2 redox cycling, absorbance 600 nm; series mostly up to 115 µM
# From the text: NIH Molecular Libraries Probe Production Centers Network [MLPCN] NIH Chemical Genomics Center [NCGC] MLPCN Grant: R03 MH085689-01 Assay Submitter (PI): Kent Lai (University of Utah School of Medicine, 50 N Mario Capecchi Drive, Salt Lake City, UT 84132) NCGC Assay Overview: One mM dithiothreitol (DTT) was used as a reducing agent to maintain the galactokinase (GALK) enzyme in its active form in the GALK qHTS screen (AID: 1868). However, it has been shown that in the presence of DTT a number of compounds also undergo redox recyling, generating a significant amount of H2O2 that can oxidize crucial cysteine residues in the enzyme, leading to and a false-positive result. To evaluate and flag redox recycling compounds for compounds re-acquired from the qHTS screen, an endpoint colorimetric assay developed by Johnston et al. was adopted and optimized for a 1536-well plate format. In brief, the assay detects the presence of H2O2 by following the change in absorbance at 600 nm due to oxidation of phenol red (Sigma, cat# 114537) catalyzed by horseradish peroxidase (HRP; Invitrogen). A stop reagent, 1N NaOH was added prior to reading the absorbance. DMSO and different concentrations of hydrogen peroxide (Sigma, cat# 216763) in the GALK buffer were used as negative and positive controls respectively.
# NCGC Assay Protocol Summary: Two uL/well of GALK buffer (20mM HEPES pH8.0, 5 mM MgCl2, 60 mM NaCl, 1 mM DTT, 0.01% BSA final concentration) was dispensed into a 1536-well assay plates (Greiner, black clear bottom plates) with Aurora Discovery BioRAPTR Flying Reagent Dispenser (FRD; Beckton-Dickenson). Compound and control solutions (23 nL each) were transferred to the assay plate in their respective wells using Kalypsys pin tool equipped with a 1536-pin tool head and incubated at room temperature for 30 min. Presence of H2O2 produced by redox cycling compounds was detected by adding 2 uL/well phenol red - HRP detection reagent ([…] phenol red in 1x Hanks Balanced Salt Solution, 25 U/mL HRP final concentrations). After 15 min of room temperature incubation, the reaction was stopped by adding 2 uL/well 1N NaOH and incubated for an additional 1 hr at room temperature. The absorbance at 600 nm was measured using the ViewLux plate reader (Perkin Elmer, Waltham, MA) with 6000 light energy, 2 sec exposure, and 2x binning instrument settings.
row,SMILES,Potency
1,CCOC(=O)c1c(C)[nH]c2c1-c1ccccc1C(=O)C2=O,1.19 µM (active)
2,Oc1c(Cl)cc(Cl)c(Cl)c1Cc1c(O)c(Cl)cc(Cl)c1Cl,inactive
3,COc1cccc2cc(-c3cc(=O)oc4cc(C)c(O)cc34)oc12,inactive
4,CCS(=O)(=O)C1=NSC2=NC(=O)/C(=C\c3ccc(OS(=O)(=O)c4ccccc4)cc3)C(=N)N21,inactive
5,N#Cc1c(N2CCCCC2)nc(N)c2c(N)nc(SCC(=O)O)cc12,18.8 µM (active)
6,N#C/C(=C(/O)Cc1cccc2ccccc12)c1nc2ccccc2s1,inactive
7,O=C(Nc1nnc(S(=O)(=O)N2CCOCC2)s1)c1cccc(Br)c1,inactive
